Bioassay records deposited in PubChem by Broad Institute.
C diff growth: C. difficile growth inhibitors, primary screen, HTS; Clostridium difficile clinical isolate growth, OD600, 24 h; stronger effect = lower value; growth activity, negative = inhibition, % at 16 µg/mL (by protocol); 86,000 tested, 0.25% active;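 active = mean growth activity at or below -80% and every replicate also at or below -80%; inconclusive = mean at or below -80% but some replicate above -80%; inactive = mean growth activity above -80%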;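 note: 0% = DMSO wells and -100% = levofloxacin 16 µg/mL wells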
T cruzi growth-1: T. cruzi intracellular proliferation inhibitors, primary screen, cell-based, beta-gal Tulahuen parasites, NIH3T3 host, luminescence | T. cruzi beta-gal in NIH3T3, GalScreen luminescence, 90 h | inhibition, % at 8.34 µM | 77,000 tested, 5.9% active | AID 624255, 2012;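 active = mean inhibition above about 93%, with at least 55% of replicates each passing it, limit read from the data, passing the limit was not always enough; inconclusive = only one of those two conditions holds; inactive = neither condition holds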
T cruzi growth-2: T. cruzi intracellular proliferation inhibitors, confirmation, cell-based, NIH3T3 host, beta-gal parasite, luminescence, cherry-pick. 5,600 tested, 72% active. shares compounds with T cruzi growth-1. AID 651739, 2012. T. cruzi beta-gal in NIH3T3, GalScreen luminescence, 90 h. inhibition, % at 8.35 µM;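 active = mean replicate inhibition above about 95% and at least 55% of replicates individually reaching it, limit read from the data; inconclusive = only one of the two criteria is met; inactive = neither criterion is met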
T cruzi growth-3: inhibitors of intracellular T. cruzi replication, confirmation, NIH3T3 host cells, beta-gal parasites, cherry-pick, set 2; shares compounds with T cruzi growth-1; T. cruzi beta-gal in NIH3T3, GalScreen luminescence, 90 h; inhibition, % at 2.09 µM; 5,600 tested, 21% active;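 active = mean inhibition above about 95%, with at least 55% of replicates also reaching it, limit read from the data; inconclusive = meets just one of the two conditions; inactive = meets neither condition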;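 note: plate controls were neutral control median for no effect and positive control median for full effect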
3T3 cytotox: cytotoxicity in mouse NIH/3T3 fibroblasts, confirmation, cytotoxicity control for T. cruzi proliferation inhibitor project, cell-based, cherry-pick, single point; shares compounds with T cruzi growth-1; NIH/3T3 viability, CellTiter-Glo ATP luminescence, 90 h; cytotoxicity (signal decrease), % at 8.35 µM; 5,600 tested, 14% active;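 active = mean signal decrease across replicates above about 35% based on untreated-well scatter, with enough replicates individually passing, limit read from the data; inconclusive = no rule stated though some were filed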;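 note: 0% = median of neutral control wells and 100% = median of positive control wells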
3T3 cytotox 2: NIH/3T3 fibroblast cytotoxicity, confirmation, cytotoxicity control, cell-based, cherry-pick, single point, set 2; NIH/3T3 viability, CellTiter-Glo ATP luminescence, 90 h; shares compounds with T cruzi growth-1; 5,600 tested, 56% active; inhibition, % at 24.9 µM;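 active = mean loss of cell viability signal at or above a set limit, and enough replicates individually reaching it; inconclusive = meets only the mean limit or only the replicate share; inactive = meets neither condition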;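 note: 0% = median of neutral control wells and 100% = median of positive control wells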
The depositor's hits bear a star. The entries come from a sample that favours hits as a whole.

C[C@H](NC(=O)[C@H]1[C@H](CO)[C@H]2Cn3c(cccc3=O)[C@@H]1N2C(=O)C1CCC1)c1ccccc1 was read as C diff growth -2 and T cruzi growth-1 -16.
For CC(C)NC(=O)Nc1ccc2c(c1)C(=O)N(C)[C@@H]1CC[C@H](CC(=O)NC3CCCCC3)O[C@H]1CO2 the results were C diff growth 0 and T cruzi growth-1 12.
For C[C@H](CO)N1C[C@H](C)[C@H](CN(C)S(=O)(=O)c2cccc(F)c2)Oc2cc(C#CCN(C)C)ccc2S1(=O)=O the results were C diff growth 1.
`C[C@H](CO)N1C[C@H](C)[C@@H](CN(C)C(=O)Nc2ccccc2)OCc2ccccc2-c2ccccc2C1=O` gave T cruzi growth-1 54.
For C[C@@H]1CCCCO[C@@H](CN(C)C(=O)Nc2ccc(C(F)(F)F)cc2)[C@H](C)CN([C@H](C)CO)C(=O)c2cc(NC(=O)Nc3ccc(F)cc3)ccc2O1 the results were C diff growth 7 and T cruzi growth-1 95.
N#C[C@H]1[C@@H](c2ccccc2)[C@@H](CO)N1S(=O)(=O)c1ccc(-c2ccccc2)cc1 was read as C diff growth 0, T cruzi growth-1 96*, T cruzi growth-2 102*, T cruzi growth-3 77, 3T3 cytotox 10 and 3T3 cytotox 2 23.
For Cc1cccc(S(=O)(=O)N2C[C@@H]3[C@H](c4ccccc42)[C@@H](CO)N3CC2CCOCC2)c1 the results were C diff growth 2 and T cruzi growth-1 24.
`C[C@@H]1CN([C@H](C)CO)S(=O)(=O)c2ccc(C#Cc3ccccc3)cc2O[C@H]1CN(C)S(=O)(=O)c1ccccc1F` gave C diff growth 11, T cruzi growth-1 129*, T cruzi growth-2 98*, T cruzi growth-3 45, 3T3 cytotox 8 and 3T3 cytotox 2 inconclusive.
O=C(NC1CCCC1)[C@@H]1[C@@H](CO)[C@@H]2Cn3c(ccc(-c4ccccc4F)c3=O)[C@H]1N2C(=O)CC1CC1 was read as C diff growth -7 and T cruzi growth-1 -68.
Screening O=C(C[C@H]1CC[C@@H]2[C@H](COC[C@H](O)CN2Cc2cc(F)ccc2F)O1)N[C@@H]1CCN(Cc2ccccc2)C1 returned C diff growth 1, T cruzi growth-1 130*, T cruzi growth-2 67, T cruzi growth-3 8, 3T3 cytotox -18 and 3T3 cytotox 2 -5.
Screening Cc1ccc(S(=O)(=O)Nc2ccc3c(c2)C(=O)N([C@@H](C)CO)C[C@H](C)[C@H](CN(C)S(=O)(=O)c2ccccc2)OCCCC[C@@H](C)O3)cc1 returned C diff growth -4, T cruzi growth-1 105*, T cruzi growth-2 106*, T cruzi growth-3 94, 3T3 cytotox 11 and 3T3 cytotox 2 53*.
CCC(=O)N1C[C@H](C)[C@@H](OC)CN(C)C(=O)c2cc(NC(=O)c3ccccc3)ccc2OC[C@H]1C was read as T cruzi growth-1 37.
Screening O=C(C[C@H]1CC[C@@H]2[C@H](COC[C@H](O)CN2Cc2ccc(F)cc2)O1)NCCc1ccccc1 returned T cruzi growth-1 -6.
For CCC(=O)N(C)C[C@H]1Oc2cc(C#CC3CCCCC3)ccc2S(=O)(=O)N([C@H](C)CO)C[C@H]1C the results were C diff growth -9 and T cruzi growth-1 104.
C[C@H]1CN([C@@H](C)CO)S(=O)(=O)c2ccc(-c3ccncc3)cc2O[C@H]1CN(C)C(=O)Nc1ccc(C(F)(F)F)cc1 was read as C diff growth 8 and T cruzi growth-1 74.
For COc1cccc(S(=O)(=O)N(C)C[C@@H]2Oc3ncc(C#Cc4ccc(C(F)(F)F)cc4)cc3C(=O)N([C@H](C)CO)C[C@@H]2C)c1 the results were C diff growth 1, T cruzi growth-1 103*, T cruzi growth-2 96*, T cruzi growth-3 113*, 3T3 cytotox 32 and 3T3 cytotox 2 31*.
For C[C@H](O)C#Cc1ccc2c(c1)O[C@H](CN(C)C(=O)C1CCC1)[C@@H](C)CN([C@@H](C)CO)S2(=O)=O the results were C diff growth 0 and T cruzi growth-1 24.
